Source: PubChem (National Center for Advancing Translational Sciences (NCATS))
A selection: hits, their analogues and other compounds. The true share with any hit is near 11%.
NS1 function inh = influenza NS1 inhibition; actives 0.4% (n = 270,000); AID 2326; Potency, µM (titrated, usually from 46.1 µM), for inactives: at the highest dose activity, positive = more growth; calls by dose curve; further: actives are rising curves; nearly all actives have a fitted effect of over 50% in size
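Read-out: OD600 growth recovery of NS1-expressing budding yeast. Cells grown overnight at 30C in -URA glucose medium, washed, resuspended and diluted 1:100 in 2% galactose assay medium, pH 6.0. Same strain lacking NS1 served as positive control.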
Sm TGR inh = S. mansoni TGR enzyme inhibition | Potency, µM (series often up to 114 µM), inactives show top-dose activity change, negative = inhibition, actives largely listed as inhibitors | actives 3% (n = 360,000) | purified TGR, DTNB reduction, TNB absorbance 405 nm; further: on the % scale 0 is the no-effect control and ±100 the full control effect; nearly all actives have a fitted effect of over 60% in size
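TGR 20 nM + NADPH 100 uM (dispensed conc.), cpd preinc 15 min RT; start with NADPH (500 uM addition) then DTNB (15 mM addition). Kinetic TNB absorbance, 405 nm filter. Four-parameter Hill fit across titration.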
Pf growth 48h = inhibits P. falciparum growth in the first generation, 48 h; P. falciparum luciferase growth in erythrocytes, 48 h; Potency, µM (doses to about 28.7 µM), for the others: at the top dose activity change, negative = inhibition, most hits filed as inhibitors; actives 5.9% (n = 310,000); further: on the % scale 0 is the no-effect control and ±100 the full control effect
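Compounds are pin-transferred into medium, infected erythrocytes (2% hematocrit, 0.1% parasitemia final) are added, and plates sit one parasite generation at 37 C in 5% CO2. Detection reagent is then added and luminescence measured.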
Pf growth 96h = P. falciparum growth inhibition at 96 hour, primary screen for plastid delayed-death inhibitors. P. falciparum luciferase reporter growth, 96 h. Potency, µM (series often up to 28.7 µM), without a hit: at the highest dose activity change, negative = inhibition, usual class: inhibitors. actives 6.9% (n = 320,000). AID 504834; further: on the % scale 0 is the no-effect control and ±100 the full control effect
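P. falciparum expressing integrated firefly luciferase, in erythrocytes at 2% hematocrit, 0.05% parasitemia, incubated with compounds 96 h at 37 C, 5% CO2. Growth inhibition read as loss of luminescence; two-generation exposure targets delayed-death apicoplast inhibitors.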
AMA1-RON2 inh = AMA1-RON2 (P. falciparum) interaction inhibition; AlphaScreen AMA1-biotinylated RON2 peptide binding; Potency, µM (series often up to 58.2 µM), inactives show at the top dose activity change, negative = inhibition, most hits filed as inhibitors; actives 0.2% (n = 360,000); AID 720542;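 further: 0% = vehicle wells and -100% = peptide control; nearly all actives have a fitted effect of over 45% in size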
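AMA1 (3D7) with his tag at 25 nM final met compounds first, then biotinylated RON2 peptide at 25 nM; detection used donor plus acceptor beads, 10 µg/mL apiece, read by AlphaScreen after 30 min at room temperature.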
Numbers without * were called inactive; ? = inconclusive; · = no result given; [ ] = remark or other dose. Unless noted, the call rests on the fitted dose curve; in most records, active means well fitted curve in the direction sought with a large enough effect; inconclusive means small, poorly fitted or top-dose-only effect, or another doubt; inactive means no such curve, though single readings can be large; an effect the other way counts as inactive or inconclusive. Potency means the concentration at half of the fitted maximal effect.

SMILES	NS1 function inh	Sm TGR inh	Pf growth 48h	Pf growth 96h	AMA1-RON2 inh
CCN(CC)S(=O)(=O)c1ccc(N2CCOCC2)c(NC(=O)c2cnccn2)c1	-7%	-9%	8.3µM*	12µM*	11%
Cc1ccc(N(C)C(=O)n2cnc3ccccc32)cc1	0%	-1%	3.7µM*	9.3µM*	7%
O=C(/C=C/c1cccc([N+](=O)[O-])c1)N1CCOCC1	9%	-7%	25%	-19%	-4%[2.32 µM]
O=C(NNc1nc(-c2ccc(Br)cc2)cs1)c1ccco1	18%	·	1.7µM*	-29%	80%
CC(C)(C)c1ccc(NC(=O)N2CCN(c3ccc([N+](=O)[O-])cn3)CC2)cc1	-1%	-4%	5.2µM*	2.3µM*	7%
Cc1cc(C)c(S(=O)(=O)c2ccccc2C)c(Cl)n1	-14%	-16%	3%	15%	7%
CCCc1cc(C(=O)Nc2ccc(C(=O)c3ccc(C)cc3)cc2)n(C)n1	-10%	2%	-15%	?	6%
CCOc1cc(CNc2ccc3c(c2)OCCO3)cc(Br)c1OCC	13%	-11%	1.9µM*	2.1µM*	?
Fc1ccc(/C=C\c2nccc3c2[nH]c2ccccc23)cc1	-4%	·	?	35%[5.75 µM]	34%
OC1(c2ccc(F)cc2)CSC(=Nc2cccnc2)N1Cc1ccco1 (stereo unspecified)	-35%	-11%	5.9µM*	2.3µM*	-2%
CCCn1cnc2c1c(=O)n(CCCCC(C)=O)c(=O)n2C	-6%	·	12µM*	56%	·
Cc1ccn2cc(C(=O)Nc3nnc(C)s3)nc2c1	-4%	1%	63%	4.1µM*	54%
CCCC1(C(=O)OC)NC(c2ccc(OC)cc2OC)C2C(=O)N(c3cccc(C(C)=O)c3)C(=O)C21 (stereo unspecified)	-5%	0%	?	-3%	15%
COc1ccc(C(=O)Nc2ccc(Cl)cc2F)cc1S(=O)(=O)N1CCCC1	·	-3%	12µM*	9.3µM*	-6%
O=C(Nc1ccc(Cl)c(S(=O)(=O)N2CCCCC2)c1)c1cccnc1	·	2%	12µM*	?	0%
CN(C)c1cccc2c(C=C(C#N)C#N)ccc(N(C)C)c12	11%	25µM*	-15%	0%	-12%
CC(C)(C)NC(=O)CSc1nc(Cc2ccccc2)nc2ccccc12	-22%	-15%	-17%	13µM*	5%
COc1cccc(Nc2ncnc3sc(C)cc23)c1	-23%	-9%	?	-6%	6%
CCOc1ccc(OCC)c(NC(=O)C2C3C=CC(O3)C2C(=O)NCc2ccco2)c1 (stereo unspecified)	-6%	50µM*	-13%	35%	-8%
NS(=O)(=O)c1ccc(O)c(NC(=O)c2ccc([N+](=O)[O-])o2)c1	-1%	?	7.4µM*	10µM*	12%
OCC1CCN(Cc2cn(Cc3ccccc3)nc2-c2cc3ccccc3o2)CC1	2%	1%	?	?	14%
OC1(C#CCN2CCCC2)c2ccccc2-c2ccccc21	0%	28%	12µM*	?	11%
COc1cccc(CC2(CO)CCCN(Cc3ccc4c(c3)OCCO4)C2)c1 (stereo unspecified)	1%	5%	-36%	10µM*	6%
CN1CCN(C(=O)COc2ccc(N(C)S(=O)(=O)c3ccc(F)cc3)cc2)CC1	·	-6%	20%	-13%	-1%
O=S(=O)(c1ccc(Cl)c(NC(=S)Nc2cccc(O)c2)c1)N1CCOCC1	11%	11µM*	28%	18%	44%
SMILES	NS1 function inh	Sm TGR inh	Pf growth 48h	Pf growth 96h	AMA1-RON2 inh
COc1ccc(OC)c(-c2cc(-c3cccnc3)nc(N)c2C#N)c1	0%	8%	?	9.3µM*	14%
C=C(C)C1CC=C(CN2CCC(O)CC2)CC1 (stereo unspecified)	-6%	-24%	·	13%	-5%
CCOc1ccc(-n2ccc(=O)c(C(=O)O)n2)cc1	3%	-23%	37%	23%	-3%
CC(OC(=O)CCN=C1NS(=O)(=O)c2ccccc21)C(=O)Nc1ccc(S(N)(=O)=O)cc1 (stereo unspecified)	·	-3%	-1%	1%	0%
O=C(/C=C/c1ccc(Br)o1)NCc1ccccc1	1%	·	1%	19%	-2%
c1ccc2c(N3CCNCC3)nsc2c1	0%	-22%	13µM*	-23%	-15%
CC(NC(=O)CCl)c1ccc(Cl)c(Cl)c1 (stereo unspecified)	2%	16µM*	·	3.7µM*	-18%
CC(C)(C)c1csc(N/N=C/c2ccc(O)cc2)n1	16%	-27%	19%	?	7%
CCCCC(=O)Nc1cccc(-c2nc3ccccc3s2)c1	·	11%	·	·	·
COc1cc(Cl)c(C)cc1N1C(=O)CN(Cc2ccccc2)C1=S	14%	7%	?	25%	-2%
Cc1ccccc1-n1c(SCC(=O)c2c(N)n(C)c(=O)n(C)c2=O)nc2sc3c(c2c1=O)CCCC3	20%	1%	3.7µM*	0.93µM*	-12%
Cc1ccc(SCCNC(=O)CN(c2ccccc2)S(=O)(=O)N(C)C)cc1	·	1%	·	·	·
CO/N=C(/C(=O)N[C@@H]1C(=O)N2C(C(=O)O)=C(CSC(=O)c3ccco3)CSC12)c1csc(N)n1 (stereo partly specified)	·	·	?	13µM*	·
CC(C)c1ccc(NCCC(=O)c2ccc(Br)cc2)cc1	-6%	?	1%	9.3µM*	-6%
Cc1cccc(NC(=O)C2CCCN(S(=O)(=O)c3ccc4c(c3)CCCC(=O)N4)C2)c1 (stereo unspecified)	·	5%	·	·	·
CCOc1ccc(CC2c3cc(OCC)c(OCC)cc3CCN2C(=O)c2cc(OC)c(OC)c(OC)c2)cc1OCC (stereo unspecified)	9%	11%	1.5µM*	1.3µM*	-3%
Cc1ccc(-c2nc(N)sc2CC(=O)OCC(=O)NCCC(C)C)cc1	-3%	-23%	4%	6%	51%
CCc1ccccc1N(CC)C(=O)c1cc2c(s1)-c1ccccc1OC2	·	-6%	·	·	·
Cc1ccccc1CC1(CO)CCCN(Cc2cn[nH]c2-c2ccccc2)C1 (stereo unspecified)	-3%	15%	?	-9%	5%
Clc1ccccc1-c1nc2nc3ccccc3nc2n1-c1ccc2c(c1)OCO2	-47%	-7%	?	10µM*	-6%
CCOc1ccc(-c2nc3c(c(SCC(=O)N4CCCCC4)n2)Cc2cc(C)ccc2O3)cc1	·	-10%	·	·	·
CC(C)CN(C(=O)COC(=O)c1c2c(nc3ccccc13)CCC2)c1c(N)n(Cc2ccccc2)c(=O)[nH]c1=O	0%	-8%	8.3µM*	6.6µM*	5%
